NIH3T3 tox: kills NIH 3T3 cells | NIH 3T3 viability, CellTiter-Glo ATP luminescence, 48-72 h | Potency, µM (highest dose often 96.7 µM), most hits filed as inhibitors | 94,000 compounds, 4.3% hits; note: nearly all actives have a fitted effect of over 55% in size
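Luminescent ATP readout (CellTiter-Glo, 10 min RT) after 48 or 72 hr compound exposure of NIH 3T3 cells seeded at 400 cells/well in 1536-well format; quantitative HTS.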
NPR1 antag: human Npr1 receptor antagonism. AID 1347048. Potency, µM (titrated, usually from 46.3 µM), actives largely listed as inhibitors. 76,000 compounds, 1.6% hits. P16066. HEK293 hNpr1 GloSensor cGMP, ANP-stimulated luminescence; calls by dose curve; note: nearly all actives have a fitted effect of over 60% in size
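HEK293 cells stably expressing human Npr1 and cGMP GloSensor pGS-40F, loaded 2 h with 2% GloSensor reagent, given compound 30 min at room temperature. Luminescence read before and 20 min after 0.1 nM hNppA.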
HEK293 tox: HEK 293 cell cytotoxicity | HEK 293 viability, ATP luminescence (CellTiter-Glo), 48-72 h | Potency, µM (series often up to 115 µM), hits mostly inhibitors | 94,000 compounds, 6.6% hits | AID 1345083; note: nearly all actives have a fitted effect of over 60% in size
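Cells seeded first (HEK 293, 250 cells/well), then compound added by pintool. Incubation ran 48 or 72 hr at 37 degree Celsius. CellTiter-Glo was added and luminescence imaged after 10 min at room temperature.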
FLuc inh: inhibitors of firefly (Photinus pyralis) luciferase. 76,000 compounds, 2.5% hits. AID 1347043. P08659. purified P. pyralis luciferase, luminescence, biochemical. Potency, µM (highest dose often 115 µM), usual class: inhibitors; note: nearly all actives have a fitted effect of over 65% in size
Target sequence (P08659 whole entry, looked up): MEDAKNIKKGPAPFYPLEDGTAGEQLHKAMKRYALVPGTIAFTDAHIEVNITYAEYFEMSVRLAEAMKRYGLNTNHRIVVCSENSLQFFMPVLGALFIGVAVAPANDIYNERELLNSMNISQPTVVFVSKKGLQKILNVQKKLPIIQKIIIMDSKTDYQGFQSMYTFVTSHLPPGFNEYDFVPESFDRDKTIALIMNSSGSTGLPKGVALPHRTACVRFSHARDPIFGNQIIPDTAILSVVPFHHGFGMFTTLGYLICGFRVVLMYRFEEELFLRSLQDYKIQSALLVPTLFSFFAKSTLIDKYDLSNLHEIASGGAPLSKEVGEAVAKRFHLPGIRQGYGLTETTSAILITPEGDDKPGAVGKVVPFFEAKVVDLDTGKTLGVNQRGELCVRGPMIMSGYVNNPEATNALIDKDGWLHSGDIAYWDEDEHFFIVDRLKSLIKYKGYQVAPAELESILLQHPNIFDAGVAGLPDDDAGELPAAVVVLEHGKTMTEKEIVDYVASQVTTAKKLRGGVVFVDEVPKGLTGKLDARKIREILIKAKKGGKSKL
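Biochemical qHTS: compound (6-point titration) added to 10uM D-luciferin plus 10uM ATP in Tris acetate pH 7.5 buffer with Mg, Tween-20 and BSA, then purified enzyme at 10nM; light output imaged.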
Numbers stand for hits; - = inactive; ? = inconclusive; . = no result given. Compounds with a hit are over-represented: about 11% of the library has one in this group of screens. Unless noted, calls come from the whole dose curve; as a rule, active = well fitted curve in the direction sought with a large enough effect; inconclusive = small, poorly fitted or top-dose-only effect, or another doubt; inactive = no such curve, though single readings can be large; an effect the other way counts as inactive or inconclusive.

SMILES	NIH3T3 tox	NPR1 antag	HEK293 tox	FLuc inh
Cc1noc(C)c1-c1cc2c(cc(C)n2C)c(N2CCN(Cc3ccccc3)CC2)n1	45µM	-	?	-
CCN(CC)C(=O)CCc1c(C)nn(-c2ccc(F)cc2)c1Oc1ccccc1C	40µM	-	?	-
CC1(C(=O)N2CCC(c3ccccc3)CC2)COCc2cnc(Nc3ccccc3)nc21 (centres undefined)	45µM	?	63µM	-
O=C(NCCCc1ccccc1)C1CCN(c2ccnc3ccnn23)CC1	?	.	39.8µM	.
COc1ccccc1N1CCCc2ncc(C(=O)N(C)Cc3ccccc3)cc21	?	-	100µM	-
COC(=O)[C@@H]1Cc2c([nH]c3ccccc23)[C@@H]2C[C@@H](NCCNC(C)=O)C[C@@H](c3cccc(Cl)c3)N12	28.2µM	-	31.6µM	-
COc1ccc(CC(=O)N2CCN(C(=O)c3cccc(-c4ccccn4)c3)CC2)cc1	-	.	?	.
CCC(=O)N1CCc2c(sc3ncnc(NCc4ccccc4)c23)C1	?	-	?	-
O=C(c1ccccc1)N1CCCC(c2nc(C3CCOCC3)no2)C1 (centres undefined)	-	-	-	-
c1ccc2c(N3CCN(Cc4cc5n(n4)CCNC5)CC3)nsc2c1	?	-	40µM	-
CC(C)(C)OCC(O)CN1CCC(=O)N(Cc2ccccc2)Cc2cc(F)ccc21 (centres undefined)	?	.	44.7µM	.
COc1ccc(C(=O)Nc2cccc(-c3nnc4n3CCCC4)c2)cc1F	-	-	-	?
Cc1cccc(C(=O)N2CCCC(c3noc(COc4ccccc4F)n3)C2)c1 (centres undefined)	?	-	?	-
COc1ccc(NC(=O)N[C@H]2CO[C@H]3[C@@H]2OC[C@@H]3n2nnnc2Oc2ccc(-n3cncn3)cc2)cc1	-	-	-	-
Cn1nc(-c2cccc(F)c2)c(N2CCCC2)c1NC(=O)NCc1ccccc1	?	.	50µM	.
CN(C)c1ccc(CN2CC(N3CCc4ccccc43)C2)cc1	89.1µM	-	89.1µM	-
COc1ncccc1-c1nccn2c(C3CN(Cc4c[nH]c5ccccc45)C3)ncc12	?	-	?	-
CCOC(=O)[C@@H]1CN(C(=O)c2ccc(F)cc2)[C@H]2c3ccccc3O[C@@H]12	?	.	-	.
COc1ccccc1CN1CCCn2nc(C)c(-c3ccccc3[S+](C)(=O)[O-])c21	35.5µM	-	44.7µM	-
COCCN1CCC2(C1)CN(C)c1ccc(C(=O)NCc3ccccc3)cc12 (centres undefined)	?	-	?	20µM
O[C@H]1[C@H](NCc2ccc(OC(F)(F)F)cc2)[C@H]2CO[C@H](O2)[C@@H]1N1CCC(Cc2ccccc2)CC1	?	?	44.7µM	-
CC(=O)c1ccc(NC(=O)O[C@@H]2CO[C@H]3[C@@H]2OC[C@@H]3NC(=S)NC2CCCCC2)cc1	-	-	79µM	-
CC(C)NC(=O)N1CCCN(c2ccc3nnc(C4CC4)n3n2)CC1	-	.	-	.
O=C1COCC2(CN1Cc1cccc(OC(F)(F)F)c1)CN(c1ccccc1F)C2	89µM	-	89µM	-
Cc1ccc(-c2cc3c(=O)n(CCNC(=O)Cc4c[nH]c5ccccc45)ccn3n2)c(C)c1	-	?	40µM	?
SMILES	NIH3T3 tox	NPR1 antag	HEK293 tox	FLuc inh
CN1C[C@@H](NC(=O)Nc2ccc(F)cc2F)C[C@H]1c1nc(-c2ccccc2)no1	-	?	63µM	-
O=C(c1cc(COc2ccccc2F)[nH]n1)N1CCOCC1	-	-	-	31.6µM
COc1cccc(OC)c1-c1c(-c2ccccc2)ncn1CCCSC	?	-	?	-
c1cc(-c2nc3c(c(NCCCn4ccnc4)n2)CCNCC3)ccn1	-	-	-	-
Cc1ccc(-c2noc([C@@H]3C[C@H](NC(=O)Nc4ccc(Cl)cc4)CN3C)n2)cc1	-	-	-	-
COc1ccccc1Nc1ccnc(N2CCCC(C(=O)NCc3cccs3)C2)n1 (centres undefined)	32µM	.	?	.
Cc1ccc(-c2ccc(CN)cc2)cc1Cl	32µM	.	32µM	.
O=C(O)c1cccc(-c2n[nH]c3c2CC(=O)N(CCOc2ccccc2)C3)c1	?	-	-	-
CCCNC(=O)NC[C@@H]1C=C(C)[C@H](Cc2nc3nc(OC)ccc3[nH]2)C[C@H]1C(C)C	89.1µM	-	63.1µM	-
COc1ccc(C(=O)N2CCC3(CC2)CC(=O)c2ccccc2O3)cc1	-	-	?	-
COc1ccc(NC(=O)CN2C(=O)NC(c3ccc(Cl)cc3)C3=C2COC3=O)c(OC)c1 (centres undefined)	-	-	?	-
Cc1noc(C)c1-c1cc2cc(C(C)C)oc2c(NC2CCN(C)CC2)n1	?	-	32µM	-
O=C(COc1ccccc1)N1CC[C@H](c2nnc(-c3ccccc3)o2)C1	?	-	-	-
CC(C)(C)c1ccc(-c2cc(C[C@H]3CNCC[C@H]3CC(=O)Nc3nccs3)no2)cc1	8.91µM	-	?	-
CC(C)NC(=O)N1CCC2(CC1)CN(C(=O)Cc1csc(N)n1)Cc1ccccc1O2	-	.	-	.
Cc1ccc(CNC(=O)c2ccc3c(c2)CN(Cc2cc(F)c(F)c(F)c2)CCO3)cc1	?	-	35µM	-
COc1ccc(CN[C@@H]2C=C[C@@H](c3c(C)nn(-c4cccc(Br)c4)c3C)C2)cc1	?	-	?	-
COc1ccc(N2CCN(c3nc(C(=O)NCC4CCCCC4)cs3)CC2)cc1	-	-	-	-
COc1ccc(Nc2cnc3ccc(-c4ccccc4)nn23)cn1	40µM	-	45µM	?
CCOC(=O)C(Cc1cccc(N2CCN(C(=O)c3ccccc3F)CC2)c1)OC (centres undefined)	-	.	?	.
CN1CCC2(C1)CN(CC1CCOCC1)c1ccc(C(=O)NCCc3ccccc3)cc12 (centres undefined)	?	-	?	-
CCOC(=O)CCCOc1cccn2c(=O)c(-c3cc(C)n(-c4cccc(C)c4)n3)c(C)nc12	-	-	-	-
COCc1ncc(C)n1CCNC(=O)c1cnccn1	-	.	-	.
CCc1nc2c(c(-c3ccc(OC)cc3)n1)CN([S+](=O)([O-])c1cccs1)CC2	11µM	.	-	.
COc1cccc(Nc2ncc3c(n2)C(C)(C(=O)NCCCn2ccnc2)CC3)c1 (centres undefined)	25µM	-	?	-

Screening results deposited in PubChem BioAssay by National Center for Advancing Translational Sciences (NCATS).
